Data on 28 molecules can be found in PubChem BioAssay (NCI).

The panel holds about 83,000 compounds, 20% with a hit somewhere; the sample as a whole holds those more often.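 Assay: single dose, 48 h. Readout: percent growth (0 = no net growth; negative = cell death). Active: <10.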 Values without a mark were called inactive. The source made the active and inactive calls.

Holding throughout (assay): NCI-60 one-dose screen, 48 h (100 = growth as untreated, 0 = no growth, -100 = all killed)
Common to all, as to settings: 10 µM unless noted

Assay [1] has as its system HCT-15 colon.
Assay [2] concerns HT29 colon.
The subject of assay [3] is SNB-75 CNS.
Assay [4] relates to SNB-19 CNS.
For assay [5], the system named is U251 CNS.
Assay [6] has as its system PC-3 prostate.
The test system of assay [7] is SK-MEL-5 melanoma.
In assay [8] the test system is UACC-62 melanoma.
The test system of assay [9] is LOX IMVI melanoma.
Assay [10] relates to SK-MEL-28 melanoma.

Take `O=C1C(Cl)=C(Nc2cccc3cc4ccccc4nc23)C(=O)c2ccccc21`: the growth in assay [1] is 41.4%; in [2], 4.99% (active); in assay [3], 71.9%; in assay [4], 44.6%; in assay [5], 41.8%; in assay [6], 42%. The growth in [7] is 69.5%; in assay [8], 70.1%; in assay [9], 33.9%; in assay [10], 102%.
For `COc1ccc(C(=O)NC(=O)Nc2ccc3c(c2)NC(=O)/C3=C\c2[nH]c(C)c(CCC(=O)O)c2C)c(F)c1`, the growth in [1] is 39.6%; in assay [2] it was 55.6%; in [3], 44.2%; in assay [4], 27%; in assay [5], 0.371% (active); in assay [6], 30.2%. For the same molecule, the growth in [7] is 25.2%; in assay [8], 25.7%; in [9] it was 26.9%; in assay [10], 31.1%.
As to `CN(C)c1ncc(C#Cc2c(F)cccc2F)c2ccccc12`, the growth in assay [1] is 88.1%; in assay [2], 70.6%; in assay [3] it was 108%; in assay [4] it was 88.8%; in assay [5], 80%; in assay [6], 75.7%. The growth in assay [7] is 83.5%; in assay [8] it was 71.4%; in assay [9], 85.2%; in assay [10], 102%.
Turning to `Nc1nccc2c1ccn2-c1ccc(NC(=O)Nc2cccc(C(F)(F)F)c2)cc1`, the growth in assay [1] is 90%; in [2], 96.1%; in assay [3], 89%; in assay [4], 104%; in assay [5] it was 80.5%; in assay [6], 70.5%. Moreover, the growth was 93.5% in assay [7], 91.1% in assay [8], 87.6% in assay [9] and 101% in assay [10].
Turning to `Cc1ccc2c(C3C(C#N)=C(N)Oc4cc5ccccc5cc43)cc(=O)oc2c1` (stereo not given), the growth in [1] is 31%; in [2], 6.66% (active); in [3], 20.3%; in assay [4], 29.9%; in assay [5], 23.5%; in assay [6], 18.8%. Moreover, the growth is 13.6% in [7], 39.2% in [8], 38.4% in assay [9] and 64.4% in [10].
As for `CCOC(=O)n1cnc2c(Cl)ncnc21`, the growth in assay [1] was 112%; in assay [2], 106%; in assay [3], 93.9%; in [4], 86.4%; in assay [5] it was 101%; in [6] it was 113%. Further, the growth in assay [7] is 95.8%; in assay [8], 104%; in assay [9], 88.6%; in assay [10], 121%.
With `O=C(NCCNc1nccc(-c2c(-c3cccc(O)c3)nc3sccn23)n1)c1ccccc1`, the growth in [1] is 88.4%; in assay [2], 65.4%; in [3], 54.4%; in [4] it was 91.1%; in assay [5] it was 61.9%; in [6], 68.5%. Further, the growth in assay [7] was 40.2%; in [8] it was 0.903% (active); in assay [9] it was 23.2%; in assay [10] it was 37.8%.
Take `O=[N+]([O-])c1cccc(C2c3ccccc3Oc3ccccc32)c1`: the growth in [1] is 71.1%; in assay [2] it was 85.1%; in [3], 94.4%; in assay [4], 97.1%; in assay [5], 94.7%; in assay [6], 84.2%. In addition, the growth in [7] was 99.4%; in [8], 86.1%; in assay [9], 85.8%; in assay [10], 107%.
On to `COc1ccc(-c2nnc(SCC(=O)Nc3ccc(C(=O)/C=C/c4ccccc4)cc3)o2)cc1OC`, for which the growth was 94.6% in assay [1]; 93.4% in assay [2]; 92.8% in assay [3]; 92.2% in assay [4]; 98% in [5]; 100% in [6]. The growth in assay [7] is 87.1%; in assay [8], 92.4%; in [9], 85.9%; in assay [10], 106%.
`Nc1ncnc2c1c(-c1ccc(Oc3ccccc3)cc1)nn2C[C@H]1SSC[C@H]1O`: the growth was 26.6% in assay [1]; -59.1% (active) in assay [2]; 3.26% (active) in [3]; 45.9% in [4]; 21.1% in [5]; 50.7% in assay [6]. Also, the growth in [7] is -92.5% (active); in [8], -48.8% (active); in [9], -57.7% (active); in [10], -16.3% (active).
On to `COc1ccc(C2=NN(C(=O)COc3ccc(Cl)cc3)C(O)(c3cc(F)c(Cl)cc3Cl)C2)cc1OC` (stereo not given), for which the growth in assay [1] was 4.88% (active); in assay [2], -75.9% (active); in [3], 3.94% (active); in assay [4], 62.7%; in assay [5], 55.5%; in assay [6] it was 32.1%. Also, the growth in assay [7] was 65.4%; in assay [8] it was 52.5%; in [9] it was -35.6% (active); in [10], -51.6% (active).
Take `CC(C)(c1ccc(OCC(O)CNCc2ccco2)cc1)c1ccc(OCC(O)CNCc2ccco2)cc1` (stereo not given): the growth was 82.8% in assay [1]; 78.5% in assay [2]; 80.1% in assay [3]; 96.4% in assay [4]; 70.1% in assay [5]; 75.6% in [6]. The growth in assay [7] was 91.7%; in assay [8], 104%; in assay [9], 86.1%; in assay [10], 101%.
Consider `CCn1c(C)nc([N+](=O)[O-])c1Sc1nc(N)nc2nc[nH]c12`, for which the growth in [1] is 40.7%; in assay [2], 29.3%; in assay [3], 44.7%; in assay [4] it was 95.1%; in [5], 55.1%; in assay [6], 52.7%. Besides, the growth is 59.2% in [7], 1.74% (active) in assay [8], 7.51% (active) in assay [9] and 81.3% in assay [10].
As to `Cc1ccc2oc(=O)cc(C3C(C#N)=C(N)Oc4c3ccc3ccccc43)c2c1` (stereo not given), the growth was 51.1% in assay [1]; 38.8% in assay [2]; 67.5% in assay [3]; 84.9% in [4]; 82.8% in assay [5]; 55.6% in [6]. The growth in assay [7] was 61.1%; in assay [8], 61.4%; in assay [9], 75.4%; in assay [10], 86.2%.
For the molecule `COc1ccc(OCC(O)CN2CCN(c3ccc(Cl)cc3)CC2)cc1` (stereo not given), the growth was 105% in [1]; 98.5% in assay [2]; 84.7% in assay [3]; 85.7% in assay [4]; 94.5% in assay [5]; 104% in assay [6]. Besides, the growth in assay [7] was 84.3%; in assay [8], 84.9%; in [9], 91.4%; in assay [10] it was 114%.
On to `COc1ccc(/C=C/C(=O)/C=C(/C=C/c2ccc(OC)c(OC)c2OC)OB(F)F)c(OC)c1OC`, for which the growth was 9.58% (active) in assay [1]; 13.9% in assay [2]; 94.5% in assay [3]; 57.1% in assay [4]; 4.99% (active) in assay [5]; 29.1% in assay [6]. Also, the growth was 36.8% in assay [7], 35.4% in [8], -5.79% (active) in assay [9] and 41% in assay [10].
`CC(C)(C)OC(=O)NCc1cccc(N=C=S)c1`: the growth in [1] is 38.9%; in assay [2], 37.6%; in assay [3] it was 40.7%; in assay [4] it was 77.1%; in [5] it was 58.3%; in [6], 51.2%. Also, the growth was 49.2% in assay [7], 14.2% in assay [8], 24.4% in assay [9] and 23.1% in assay [10].
For `COc1ccc(/C(Cl)=N/N=C(\Cl)c2cc(OC)c(OC)c(OC)c2)cc1OC(C)=O`, the growth in assay [1] was 100%; in assay [2], 79.2%; in assay [3] it was 78.7%; in assay [4] it was 92.3%; in [5] it was 89.6%; in [6], 74.8%. In addition, the growth in assay [7] was 94.8%; in assay [8] it was 93.9%; in [9] it was 96.7%; in [10] it was 110%.
Take `O=C(c1cc(-c2ccc(Cl)cc2)nc2ccccc12)N1N=C(c2ccccc2)CC1c1cc(-c2ccccc2)nn1-c1ccccc1` (stereo not given): the growth in assay [1] was 56.7%; in [2], 98.7%; in assay [3] it was 69.2%; in assay [4] it was 77.1%; in assay [5], 63.8%; in assay [6] it was 71.3%. For the same molecule, the growth in assay [7] is 78.7%; in [8], 79.2%; in assay [9], 57%; in assay [10], 73.3%.
For `Oc1ccc(Cl)cc1Sc1cc(Cl)ccc1O`, the growth in assay [1] was 92.9%; in [2], 102%; in assay [3], 63.4%; in assay [4] it was 95.1%; in assay [5], 93.9%; in [6], 89.6%. Also, the growth in assay [7] is -14.2% (active); in assay [8], 58.8%; in [9], 88.1%; in [10], 52.5%.
`CC(C)CNCC(O)COc1ccc(C(C)(C)c2ccc(OCC(O)CNCC(C)C)cc2)cc1` (stereo not given): the growth is 20.1% in assay [1]; -8.67% (active) in assay [2]; 63.9% in assay [3]; 51.7% in assay [4]; -5.63% (active) in assay [5]; 47.4% in assay [6]. Besides, the growth in [7] was -95% (active); in assay [8] it was -65.2% (active); in [9], -79.9% (active); in assay [10], -60.5% (active).
Take `CC(=O)O[C@@H]1[C@@H](OC(C)=O)[C@H](OC(C)=O)CO[C@H]1Nc1cccc2ccccc12`: the growth was 94% in assay [1]; 84.2% in assay [2]; 93.9% in assay [3]; 105% in assay [4]; 105% in assay [5]; 90.8% in assay [6]. Further, the growth was 103% in assay [7], 97.2% in assay [8], 88.8% in assay [9] and 110% in [10].
For `CC(C)(C)OC(=O)N1CCN(CCn2cc(C(F)(F)F)c3c(Cl)ncnc32)CC1`, the growth in [1] was 10.9%; in [2] it was 23.5%; in assay [3], 111%; in assay [4] it was 37.3%; in [5] it was 17.3%; in assay [6], 8.61% (active). Besides, the growth is 80% in [7], 55.4% in assay [8], -81% (active) in assay [9] and 52.8% in [10].
In the case of `CCCCOc1c(N)cccc1C(=O)OCCN(CC)CC`, the growth in [1] is 109%; in assay [2], 85.8%; in [3] it was 102%; in assay [4], 99.9%; in assay [5], 96.5%; in assay [6] it was 86.8%. For the same molecule, the growth in assay [7] is 105%; in [8] it was 95.2%; in assay [9] it was 102%; in assay [10], 112%.
`Cc1cn(C2CC(F)C(CO)O2)c(=O)[nH]c1=O` (stereo not given): the growth in assay [1] is 107%; in assay [2], 98.9%; in [3], 81.8%; in [4] it was 90.1%; in assay [5], 96.7%; in assay [6] it was 93.8%. For the same molecule, the growth in [7] is 74.4%; in assay [8], 81.1%; in assay [9], 97.7%; in [10] it was 105%.
With `Cc1ncc(CO)c(C(=O)O)c1O`, the growth in assay [1] was 105%; in assay [2], 89.1%; in assay [3], 93.4%; in assay [4], 107%; in assay [5], 98.8%; in [6] it was 88.5%. Moreover, the growth was 103% in assay [7], 97% in assay [8], 102% in assay [9] and 102% in assay [10].
For the molecule `O[C@@H]1CCO[C@H](c2ccc3ccccc3c2)C1`, the growth in assay [1] was 85.9%; in assay [2] it was 100%; in assay [3] it was 97.2%; in assay [4], 101%; in assay [5] it was 96.7%; in [6], 95.5%. For the same molecule, the growth in assay [7] is 102%; in assay [8], 100%; in assay [9], 102%; in assay [10] it was 111%.
`COc1ccc(Cl)cc1NC(=O)c1cc2c(n1C)-c1nc(NC(=O)C(C)C)sc1CC2`: the growth was 50.7% in assay [1]; 66.7% in assay [2]; 59.3% in [3]; 83.1% in assay [4]; 59.9% in assay [5]; 60.6% in assay [6]. Further, the growth in assay [7] is 61%; in assay [8], 83.1%; in assay [9] it was 93%; in assay [10] it was 95.1%.
